Hit rate of the full screen: of about 53,000 sequences, about 3,700 (7%) were called active.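 The calls were made as follows: active = gene knockdowns whose robust z-score for IL-1 alpha signal is at least 2 or at most -2, so actives lie on both sides; inactive = the rest.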 The sample as a whole holds a higher share of actives than the screen did.
Experiment: Components of the Cytosolic LPS Sensing Pathway: Gene Identification via Genome-wide siRNA Screen;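 also: robust z of the log signal after scaling to non-targeting control siRNA wells of the plate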
Conditions: RAW264.7 macrophages, IL-1a HTRF, actives lie on both sides, screened at 100 nM (by protocol), cells primed 5 h with Pam3CSK4 first
Procedure, shortened: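 Knockdown: 100 nM siRNA, 48h, RAW264.7. Stimulation: Pam3CSK4 5 h, then LipidA via TransIT-TKO 24 h. Output: supernatant IL-1a HTRF, negative-control-normalized, log robust z-score; viability by CellTiter-Glo.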

Row | Sequence | z-score
1 | GGCAAACGAUAAAGAAAUCTT against Ptp4a2 | 1.58 (inactive)
2 | GGUUUGGUGUCAGGUGACATT against Olfr1181 | -2.05 (active)
3 | GGAAUUCUACCUGAAAAUCTT against Arel1 | 0.122 (inactive)
4 | GGGAUCAAUGUCAUCCUUUTT against Nif3l1 | -0.442 (inactive)
5 | CGUGUGUUUUACCCUAAAATT against Zfp947 | 0.404 (inactive)
6 | GGGCAAAAUCGUGUCAAGCTT against Dpp9 | 0.253 (inactive)
7 | GGGAGAGGACGACAUUUACTT against Otx2 | 0.645 (inactive)
8 | GGUUUGUAUCUUAAAUGCCTT against Tdpoz4 | 2.88 (active)
9 | GGAUAGGAAGAAAAUGAAGTT against Slfn2 | -2.83 (active)
10 | GCCAAAUUAAGUAUCUUGATT against Lamp2 | 0.371 (inactive)
11 | GGCAUGGAAUCUGUUGUACTT against Olfr603 | 2.45 (active)
12 | GGUUGUAAGGAACUCUUGGTT against Slc22a29 | -0.628 (inactive)
13 | GGAUCAUUUACAUUCAUACTT against Alg12 | -2.6 (active)
14 | GGUGAAAUGAGAAUACUUGTT against Erap1 | 1.07 (inactive)
15 | GGCAUUGGAAUAAAAUUUGTT against Rfk | 0.267 (inactive)
16 | GCUCACUAACUUUUACAAGTT against Fam166c | 0.419 (inactive)
17 | GGCUUUCGGUUAUGACCAATT against Alas2 | -0.385 (inactive)
18 | GGGUGUAGUCCUGAAAGUATT against Arpc5l | 2.45 (active)
19 | GGGUUGAUUGACGAAGCCATT against Fga | -1.75 (inactive)
20 | CGACCUGAAAGAUUCGGAATT against Ppara | -1.04 (inactive)
21 | CCUUGUGAUGUUUAAAGACTT against Abcg1 | 0.293 (inactive)
22 | GCUCUUGUUAUUUACGUCGTT against Lgi1 | 0.478 (inactive)
23 | GGUGUUAGGAAGUCACAUUTT against Tas2r109 | -1.28 (inactive)
24 | GGCAACAAUAGUUCAGAAGTT against Rps6ka5 | 1.5 (inactive)
25 | GCUUUACUCCCUAAAUUCATT against Dmrt3 | 0.755 (inactive)
26 | CCCUGUUAAGGAAUGCAAATT against Chil1 | 0.367 (inactive)
27 | GGAGCUCCAUGACAUGUUUTT against Stx3 | -0.37 (inactive)
28 | GGUGUACGAUCUGACCAAGTT against Cyb5a | 0.0756 (inactive)
29 | AUUACAAGGUUUGUGGAUATT against Gsdmc3 | 0.188 (inactive)

From PubChem BioAssay AID1508600 (Functional Genomics Laboratory (NCATS/FGL), 2020)
